Counter-ions that a name gives are not always drawn.
Test system: MDA-MB-468
Experiment: phospho-S6 immunofluorescence (DAPI-normalised), per-plate z-score; higher = higher phospho-S6 signal (less pathway suppression)
Details: 24 h
Description: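 GPCR-targeted compound library (MedChemExpress HY-L006) tested on MDA-MB-468 PTEN-null TNBC cells in 384-well plates at 0.1, 1 or 10 uM, combined with vehicle, GDC0941 450 nM or lapatinib 1 uM, for 24 h. Phospho-S6 (S240/244) immunofluorescence normalised to DAPI and expressed as a per-plate z-score; values are the mean of biological triplicates.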

| Compound | phospho-S6 immunofluorescence (z-score) (co-treatment: GDC0941 450 nM) | phospho-S6 immunofluorescence (z-score) (co-treatment: lapatinib 1 uM) | phospho-S6 immunofluorescence (z-score) (co-treatment: vehicle) |
| --- | --- | --- | --- |
| O=C1CCC[C@@H]2[C@H]3CCCN4CCC[C@@H](CN12)[C@@H]34 [Matrine] (compound 10 µM) | -0.52 | -0.53 | -0.24 |
| CC(C)(C)NCC(O)c1ccc(O)cc1Cl (centres undefined) (compound 10 µM) | 0.77 | 0.7 | 0.14 |
| Cc1ccc2c(c1)C1(CCN(CCc3nc(-c4ccccc4)oc3C)CC1)OC(=O)N2 (compound 10 µM) | 0.56 | 0.85 | 0.89 |
| O=C(O[C@H]1CN2CCC1CC2)N(Cc1cc(F)c(F)c(F)c1)c1cccc(F)c1 [Tarafenacin (D-tartrate)] (compound 10 µM) | 0.34 | -1.58 | 1.05 |
| CN1CCC(c2c[nH]c3ccc(O)cc23)CC1 (compound 10 µM) | 0.22 | 0.55 | 0.06 |
| N[C@]1(C(=O)O)CC[C@H](C(=O)O)C1 [trans-ACPD] (compound 10 µM) | 0.3 | 0.1 | -0.68 |
| NCC(O)c1ccc(O)cc1 (centres undefined) [Octopamine (hydrochloride)] (compound 10 µM) | 0.26 | 0.86 | 1.09 |
| O=C(C[S+]([O-])C(c1ccccc1)c1ccccc1)NO (centres undefined) [Adrafinil] (compound 10 µM) | -0.02 | 0.28 | -0.05 |
| CCC(COC(=O)c1cc(OC)c(OC)c(OC)c1)(c1ccccc1)N(C)C (centres undefined) [Trimebutine (maleate)] (compound 10 µM) | 1.12 | 1.5 | 0.51 |
| Cc1ncc(CN2CC=C(c3ccccc3)CC2)c(N)n1 [Ro 10-5824 (dihydrochloride)] (compound 10 µM) | -1.36 | -1.65 | 0.42 |
| CN(C)CCN(C)CCc1ccc(Cl)c(Cl)c1 [BD-1047 (dihydrobromide)] (compound 10 µM) | 0.39 | -1.41 | -0.85 |
| COc1ccc2c(c1)[nH]c1c(C)nccc12 [Harmine] (compound 10 µM) | -0.75 | -1.57 | -1.55 |
| CNC(C)Cc1ccccc1OC (centres undefined) [Methoxyphenamine (Hydrochloride)] (compound 10 µM) | 0.57 | -0.2 | 0.23 |
